Test results from PubChem BioAssay AID1159580 (chemical genetic matrix, 2015).
“And” between values parts separate entries of the source, which are not always exact repeats. Identical values can stand only once. Out of some 5,500 compounds screened, about 2,000 (36%) were called active. Not shown: some 18% with an inconclusive outcome. Cut-off read from the data, not from the text of the source: active = normalized growth mostly below about 0.91 (no sharp cut-off); inconclusive = no clear call, values can overlap the other calls; inactive = mostly above about 0.92. This is one part of the list.

Experiment: chemical genetic growth profiling, strain panel (AID 1159580);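 note: tested at 20 µM; growth read once vehicle control cultures reached saturation at 30 °C; 1 = growth at the plate median or of vehicle wells; lower values mean less growth of the strain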
Details: S. cerevisiae deletion strains, growth OD

Measured: normalized growth

CC(=O)NCc1c(I)c(NC(C)=O)c(I)c(C(=O)O)c1I
inactive: locus YAL013W, strain DEP1, hits give low values 0.997 | locus YAL021C, strain ccr4, hits give low values 0.989 | locus YAL026C, strain drs2, hits give low values 0.997 | locus YAL030W, strain snc1, hits give low values 1 | locus YBL061C, strain skt5, hits give low values 0.994 | locus YBR009C, strain hhf1, hits give low values 0.991 | locus YBR021W, strain FUR4, hits give low values 1.02 | locus YBR023C, strain chs3, hits give low values 0.993 | locus YBR171W, strain sec66, hits give low values 0.995 | locus YBR229C, strain ROT2, hits give low values 0.999 | locus YBR231C, strain swc5, hits give low values 1 | locus YBR279W, strain paf1, hits give low values 0.989 | locus YCL011C, strain gbp2, hits give low values 1 | locus YCL016C, strain dcc1, hits give low values 0.993 | locus YCL029C, strain bik1, hits give low values 0.982 | locus YCL061C, strain MRC1, hits give low values 0.983 | locus YCL069W, strain vba3, hits give low values 1 | locus YCR088W, strain abp1, hits give low values 1 | locus YDL005C, strain med2, hits give low values 1 | locus YDL035C, strain GPR1, hits give low values 1.01 | locus YDL040C, strain nat1, hits give low values 1 | locus YDL074C, strain BRE1, hits give low values 0.982 | locus YDL101C, strain DUN1, hits give low values 0.991 | locus YDL134C, strain PPH21, hits give low values 0.999 | locus YDL185W, strain tfp1, hits give low values 0.959 | locus YDL192W, strain arf1, hits give low values 0.99 | locus YDR001C, strain nth1, hits give low values 1.01 | locus YDR069C, strain doa4, hits give low values 0.999 | locus YDR101C, strain arx1, hits give low values 0.996 | locus YDR137W, strain rgp1, hits give low values 1.01 | locus YDR150W, strain NUM1, hits give low values 0.995 | locus YDR159W, strain sac3, hits give low values 0.99 | locus YDR162C, strain NBP2, hits give low values 0.997 | locus YDR195W, strain ref2 0.989 | locus YDR297W, strain sur2, hits give low values 0.995 | locus YDR318W, strain mcm21, hits give low values 0.984 | locus YDR334W, strain swr1, hits give low values 0.999 | locus YDR335W, strain msn5, hits give low values 1.01 | locus YDR388W, hits give low values 0.998 | locus YDR392W, strain spt3, hits give low values 0.957 | locus YDR502C, strain sam2, hits give low values 1 | locus YEL003W, strain gim4, hits give low values 1.01 | locus YEL037C, strain rad23, hits give low values 1 | locus YEL061C, strain CIN8 (second series), hits give low values 1 | locus YEL061C, strain CIN8, hits give low values 0.997 | locus YER015W, strain faa2, hits give low values 0.987 | locus YER016W, strain bim1, hits give low values 1 | locus YER110C, hits give low values 0.996 | locus YER111C, strain swi4, hits give low values 0.994 | locus YER155C, strain BEM2 (second series), hits give low values 1.01 | locus YER155C, strain BEM2, hits give low values 0.998 | locus YER167W, strain BCK2, hits give low values 1 | locus YFR010W, strain ubp6, hits give low values 0.998 | locus YGL078C, strain dbp3, hits give low values 1 | locus YGL086W, strain mad1, hits give low values 1.02 | locus YGL167C, strain pmr1, hits give low values 0.992 | locus YGL173C, strain kem1, hits give low values 0.995 | locus YGL227W, strain vid30, hits give low values 1 | locus YGL240W, strain doc1, hits give low values 0.986 | locus YGL248W, strain PDE1, hits give low values 1.01 | locus YGL253W, strain hxk2, hits give low values 0.996 | locus YGR078C, strain PAC10, hits give low values 1 | locus YGR135W, strain pre9, hits give low values 0.997 | locus YGR229C, strain SMI1, hits give low values 1 | locus YGR252W, strain gcn5, hits give low values 1.16 | locus YHR013C, strain ard1, hits give low values 0.997 | locus YHR027C, strain rpn1, hits give low values 1.01 | locus YHR030C, strain SLT2, hits give low values 0.996 and 1.01 | locus YHR079C, strain IRE1 (second series), hits give low values 0.992 | locus YHR079C, strain IRE1, hits give low values 1.02 | locus YHR094C, strain hxt1, hits give low values 0.98 | locus YHR129C, strain ARP1, hits give low values 0.997 | locus YHR142W, strain chs7, hits give low values 1.02 | locus YHR200W, strain rpn10, hits give low values 0.988 | locus YIL066C, strain RNR3, hits give low values 1 | locus YIL073C, strain SPO22, hits give low values 0.986 | locus YIL125W, strain kgd1, hits give low values 0.99 | locus YIR030C, strain dcg1, hits give low values 0.993 | locus YJL092W, strain hpr5, hits give low values 0.998 | locus YJL095W, strain BCK1 (second series), hits give low values 1 | locus YJL095W, strain BCK1, hits give low values 0.98 and 1.02 | locus YJL115W, strain asf1, hits give low values 0.993 | locus YJL129C, strain trk1, hits give low values 0.995 | locus YJL134W, strain LCB3, hits give low values 1 | locus YJL154C, strain vps35, hits give low values 1 | locus YJL164C, strain tpk1, hits give low values 0.996 | locus YJL166W, strain qcr8, hits give low values 0.991 | locus YJL168C, strain set2, hits give low values 0.992 | locus YJL187C, strain SWE1 (second series), hits give low values 0.987 | locus YJL187C, strain SWE1, hits give low values 1.02 | locus YJR043C, strain POL32, hits give low values 0.982 | locus YJR066W, strain TOR1, hits give low values 0.974
